Data taken from article PMC5540273 (PLoS ONE, 2017).

Tests used:
Settings in all cases: concentration: 1 μM, replicates: in singlicate; n = 1
YANK2 = tested on: T1, YANK2
T1 construct: gene STK32B

YANK3 = tested on: T2, YANK3
T2 construct: gene STK32C

YES = tested on: T3, YES
T3 construct: gene YES1

YSK1 = tested on: T4, YSK1
T4 construct: gene STK25

YSK4 = tested on: T5, YSK4
T5 construct: gene MAP3K19

ZAK = tested on: ZAK
ZAP70 = tested on: ZAP70
p38-alpha = tested on: T6, p38-alpha
T6 construct: gene MAPK14

p38-beta = tested on: T7, p38-beta
T7 construct: gene MAPK11

p38-delta = tested on: p38-delta
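Also: KINOMEscan kinase panel screen.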

| Compound | %Inh (YANK2) [%] | %Inh (YANK3) [%] | %Inh (YES) [%] | %Inh (YSK1) [%] | %Inh (YSK4) [%] | %Inh (ZAK) [%] | %Inh (ZAP70) [%] | %Inh (p38-alpha) [%] | %Inh (p38-beta) [%] | %Inh (p38-delta) [%] |
| --- | --- | --- | --- | --- | --- | --- | --- | --- | --- | --- |
| CC[C@@H]1CO[C@H](C(=O)Nc2ccccc2)CN1c1cc(-c2ccc3c(N)n[nH]c3c2)nc(NC)n1 [GSK2376236] | 77 | 0 | 0 | 6 | 1 | 0 | 0 | 8 | 0 | 26 |
| COc1ccc(Nc2nccc(N3CCC(NC(=O)C(C)c4ccc(Cl)cc4)C3)n2)cc1 (stereo not shown) [GSK1379735] | 7 | 15 | 13 | 0 | 0 | 5 | 2 | 0 | 24 | 29 |
| COc1cccc(C2=C(Nc3cc(Cl)c(O)c(Cl)c3)C(=O)NC2=O)c1 [SB-390767] | 0 | 4 | 19 | 0 | 30 | 0 | 0 | 0 | 0 | 39 |
| Cc1ccccc1-c1cc(-c2c[nH]nc2-c2ccccn2)ccn1 [GW680061] | 0 | 13 | 15 | 3 | 14 | 0 | 0 | 85 | 0 | 28 |
| Cc1ccc(NC(=O)Nc2ccc(Cl)cc2)cc1-c1ccc(C(=O)Nc2ccncc2)cc1 [GSK1398472] | 4 | 0 | 17 | 15 | 56 | 64 | 7 | 72 | 34 | 42 |
| CC(=O)c1c(C)c2cnc(Nc3ccn(C)n3)nc2n(C2CCCC2)c1=O | 0 | 2 | 1 | 0 | 18 | 0 | 0 | 0 | 0 | 15 |
| CS(=O)(=O)Cc1ccc(Nc2nccc(-c3c(-c4cccc(NC(=O)C5CCCCC5)c4)nn4ncccc34)n2)cc1 [GSK350559] | 13 | 3 | 36 | 0 | 16 | 15 | 22 | 2 | 6 | 0 |
| CC(=O)c1c(C)c2cnc(Nc3ccc(N4CCNCC4)cn3)nc2n(C2CCCC2)c1=O | 0 | 0 | 6 | 0 | 10 | 0 | 0 | 0 | 0 | 22 |
| COc1ccc(Nc2nccc(NCCNC(=O)Nc3cc(C)ccc3C)n2)cc1 [GSK1379899] | 0 | 0 | 0 | 0 | 4 | 3 | 0 | 0 | 0 | 21 |
| CCn1c(-c2c(N)noc2C)nc2cnccc21 [SB-737856] | 0 | 17 | 19 | 58 | 44 | 30 | 0 | 0 | 0 | 16 |
| CS(=O)(=O)CCNCc1nc(-c2ccc3ncnc(Nc4ccc5c(cnn5Cc5ccccc5)c4)c3c2)cs1.Cl.Cl [GW569716] | 0 | 0 | 21 | 0 | 36 | 0 | 0 | 4 | 0 | 18 |
| c1ccc(-c2ccnc3[nH]ccc23)cc1 [SB-693578] | 0 | 8 | 14 | 1 | 93.5 | 25 | 55 | 3 | 0 | 39 |
| CS(=O)(=O)CCNCc1nc(-c2ccc3ncnc(Nc4ccc(OCc5ccccc5)c(Cl)c4)c3c2)cs1.Cl [GW582764] | 0 | 40 | 7 | 0 | 30 | 5 | 0 | 0 | 0 | 37 |
| COC(=O)c1cccc(NC(=O)NC2CCN(c3ccnc(Nc4ccc(OC)cc4)n3)C2)c1 (stereo not shown) [GSK1379746] | 0 | 8 | 13 | 0 | 22 | 0 | 0 | 3 | 0 | 6 |
| CNc1nc(-c2ccc3c(N)n[nH]c3c2)cc(N2C[C@@H](C(=O)Nc3ccccc3)CC[C@H]2C)n1 [GSK2298859] | 89 | 32 | 2 | 0 | 17 | 0 | 0 | 22 | 0 | 0 |
| COc1ccc(CSc2nnc(-c3ccc4c(c3)CCO4)o2)cc1 | 0 | 0 | 0 | 0 | 0 | 0 | 0 | 0 | 0 | 23 |

| Compound | %Inh (YANK2) [%] | %Inh (YANK3) [%] | %Inh (YES) [%] | %Inh (YSK1) [%] | %Inh (YSK4) [%] | %Inh (ZAK) [%] | %Inh (ZAP70) [%] | %Inh (p38-alpha) [%] | %Inh (p38-beta) [%] | %Inh (p38-delta) [%] |
| --- | --- | --- | --- | --- | --- | --- | --- | --- | --- | --- |
| CCn1c(-c2ccccc2)nc2cnccc21 [SB-733416] | 0 | 32 | 4 | 0 | 0 | 7 | 0 | 0 | 0 | 56 |
| Cc1ccc(-c2nc(Nc3ccncc3)c3ccccc3n2)s1 [GSK189015] | 12 | 28 | 5 | 0 | 0 | 0 | 0 | 0 | 0 | 49 |
| Cc1ccc(NC(=O)c2ccc(Cl)cc2)cc1-c1ccc(C(=O)Nc2ccncc2)cc1 [GSK1398467] | 10 | 17 | 18 | 0 | 40 | 17 | 6 | 65 | 29 | 27 |
| COc1ccc2cc(-c3nc(-c4ccccc4C(C)C)[nH]c3-c3ccncc3)ccc2c1 [SB-660566] | 62 | 53 | 25 | 31 | 45 | 31 | 0 | 3 | 2 | 44 |
| COc1ccc(Nc2nccc(-c3ccc(NC(=O)c4cc5cc(F)ccc5[nH]4)cc3)n2)cc1 [GSK1229496] | 0 | 0 | 0 | 0 | 8 | 6 | 0 | 4 | 0 | 43 |
| CC(C)c1ccc(O)cc1Nc1ccnc2ccc(C(F)(F)F)cc12 [GW482059] | 2 | 0 | 0 | 0 | 73 | 9 | 0 | 0 | 0 | 1 |
| Fc1ccc(-c2nn3cccc(F)c3c2-c2ccncc2)cc1 [GW475620] | 46 | 12 | 5 | 0 | 14 | 25 | 3 | 97.6 | 16 | 21 |
| Nc1ncnc2occ(-c3ccc4c(c3)CCN4C(=O)Cc3cc(F)ccc3F)c12 [GSK2645446] | 0 | 0 | 0 | 4 | 66 | 0 | 0 | 0 | 0 | 24 |
| Cl.Cl.Cl.N#Cc1ccc(CCNc2nccc(-c3cccc(CN4CCNCC4)c3)n2)cc1 [GSK2137462] | 0 | 3 | 6 | 0 | 10 | 10 | 0 | 0 | 0 | 49 |
| COc1nccc(-c2c(-c3ccc(F)cc3)ncn2CCCN2CCOCC2)n1 [SB-282852] | 0 | 0 | 0 | 0 | 0 | 11 | 31 | 81 | 62 | 0 |
| CNCc1ccc2nc(NC(=O)c3ccc(C(C)(C)C)cc3)cn2c1 | 22 | 3 | 0 | 7 | 30 | 3 | 15 | 83 | 0 | 0 |
| COc1cccc(NC(=O)Nc2ccc(C)c(-c3ccc(C(=O)Nc4ccncc4)cc3)c2)c1 [GSK1398474] | 0 | 10 | 12 | 4 | 24 | 50 | 0 | 6 | 0 | 28 |
| O=C(Nc1n[nH]c2nc(-c3cccs3)c(Br)cc12)C1CCCC1 [SB-743341] | 15 | 65 | 0 | 0 | 0 | 19 | 0 | 13 | 24 | 24 |
| CC(=O)c1cccc(NC(=O)NC2CCN(c3ccnc(Nc4ccc(F)cc4)n3)C2)c1 (stereo not shown) [GSK1379710] | 0 | 6 | 0 | 0 | 20 | 9 | 0 | 30 | 0 | 14 |
| Cc1c(Cn2c(C)c(C)n3c(=O)cc(N4CCOCC4)nc23)cccc1C(F)(F)F [GSK2328680] | 0 | 0 | 7 | 14 | 0 | 16 | 0 | 21 | 0 | 33 |
